Results filed as inconclusive are left out. Active and inactive are the calls of the source. Calls come from the whole dose curve; as a rule, active = well fitted curve in the direction sought with a large enough effect; inconclusive = small, poorly fitted or top-dose-only effect, or another doubt; inactive = no such curve, though single readings can be large; an effect the other way counts as inactive or inconclusive.

Experimental findings from PubChem BioAssay (NCATS) are described below.

Experiment [1] in a line: P-glycoprotein substrates identified in KB-8-5-11 adenocarcinoma cell line, qHTS therapeutic library screen (AID 1346987). Note: nearly all actives have a fitted effect of over 65% in size. The procedure, abridged:
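Compounds are pinned in dose-response onto KB-8-5-11 cells (500 cells/well, colchicine-free medium) and left 72 h at 37 degree C. CellTiter-Glo luminescence then yields AC50 values.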

A short description of experiment [2]: NS1 protein of Zika virus - qHTS assay to identify small molecule inhibitors in human HEK 293 cells (AID 1347053). Note: nearly all actives have a fitted effect of over 55% in size. The procedure, abridged:
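Readout was TR-FRET using paired anti-NS1 antibodies after 24 h infection of HEK 293 cells with ZIKV MR766 (MOI = 0.5). Compound preceded virus by 1 h; reduced signal reflects lower NS1 expression.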

Experiment [3] can be described thus: qHTS of pediatric cancer cell lines to identify multiple opportunities for drug repurposing: Primary screen for TC32 cells (AID 1347089). Note: nearly all actives have a fitted effect of over 60% in size. The gist of the method: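 TC32 cells, 500-1,000/well in growth medium, compound-treated 48 h at 37 °C; viability from CellTiter-Glo luminescence. Primary screen: MIPE 11-point (0.78 nM–46 µM final), NPC 8-point (0.59 nM–46 µM final); confirmatory at 11-point dilutions.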

Experiment [4] can be described thus: qHTS of pediatric cancer cell lines to identify multiple opportunities for drug repurposing: Primary screen for DAOY cells (AID 1347090). Note: nearly all actives have a fitted effect of over 55% in size. The procedure, abridged: (§1)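 Viability measured as metabolically active cells via CellTiter-Glo luminescence following 48 hours of compound exposure, 11-point dilutions in confirmatory testing. 500-1,000 cells/well plated 5 hours before dosing; controls were DMSO and 2.3 µM bortezomib.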

Experiment [5] is described as follows: qHTS of pediatric cancer cell lines to identify multiple opportunities for drug repurposing: Primary screen for SJ-GBM2 cells (AID 1347091). The gist of the method:
as §1

Experiment [6] in a line: qHTS of pediatric cancer cell lines to identify multiple opportunities for drug repurposing: Primary screen for SK-N-MC cells (AID 1347093). The gist of the method:
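Metabolically active cells were quantified by ATP-dependent luminescence (CellTiter-Glo, 15 min at room temperature) following 48 h treatment. Cells had been plated at 500-1,000 per well and settled for 5 h beforehand.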

Experiment [7] can be described thus: qHTS of pediatric cancer cell lines to identify multiple opportunities for drug repurposing: Primary screen for BT-37 cells (AID 1347094). The gist of the method: (§2)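 Primary screen of approved and investigational compounds on cells in growth media at 37 degrees C, 5% CO2. MIPE set at 11-point and NPC set at 8-point dilutions; viability scored by ATP-based luminescence at 48 hours.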

The nature of experiment [8]: qHTS of pediatric cancer cell lines to identify multiple opportunities for drug repurposing: Primary screen for NB-EBc1 cells (AID 1347095). The procedure, abridged:
as §2

The nature of experiment [9]: qHTS of pediatric cancer cell lines to identify multiple opportunities for drug repurposing: Primary screen for U-2 OS cells (AID 1347096). Note: nearly all actives have a fitted effect of over 50% in size. The gist of the method:
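Viability after 48 h compound treatment at 37C, 500-1,000 cells/well, read as ATP luminescence with CellTiter-Glo. Primary screens used 11-point (MIPE, 0.78 nM-46 µM) or 8-point (NPC, 0.59 nM-46 µM) final concentrations; follow-up screens used 11-point dilutions.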

Experiment [10] is described as follows: qHTS of pediatric cancer cell lines to identify multiple opportunities for drug repurposing: Primary screen for A673 cells (AID 1347092). Note: nearly all actives have a fitted effect of over 45% in size. The procedure, abridged:
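A673 cells (500-1,000 cells/well) were treated 48 hours at 37 degrees C with compounds at 11-point (0.78 nM to 46 µM) or 8-point (0.59 nM to 46 µM) dilutions. Viability read by CellTiter-Glo luminescence; concentration-response curves fitted.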
Potency is the fitted concentration of half-maximal effect.

Consider `CNCC[C@@H](Oc1ccccc1C)c1ccccc1`, for which the Potency result in experiment [1], in experiment [2], in experiment [3], in experiment [4], in [5] and in experiment [6] was “inactive” each time. Further, the Potency entry in experiment [7], in experiment [8] and in experiment [9] was “inactive” each time.

Regarding `Oc1c(Cl)cc(Cl)cc1Sc1cc(Cl)cc(Cl)c1O`, in [1], the Potency was 4.61 µM (active). In addition, the Potency result in experiment [2], in [3], in experiment [4], in [10], in experiment [7] and in [9] was “inactive” each time.

As to `CC(C)(C)CC(C)(C)c1ccc(O)c(Cc2ccc(Cl)cc2Cl)c1`, the values for the Potency in [1], in experiment [5] and in experiment [8] were 23.1 µM (active), 21.1 µM (active) and 13.3 µM (active), respectively. The Potency entry in [2] and in experiment [3] was “inactive” each time.

`CC(=O)c1ccc2c(c1)N(CCCN1CCC(CCO)CC1)c1ccccc1S2`: the Potency entry in [1], in [2], in [3], in [4], in [6] and in experiment [8] was “inactive” each time.

Consider `O=C1OCCN1/N=C/c1ccc([N+](=O)[O-])o1`, for which the Potency entry in experiment [1], in [2], in [3], in experiment [4], in experiment [5] and in experiment [6] was “inactive” in each case. Moreover, the Potency result in experiment [7], in [8] and in experiment [9] was “inactive” each time.

Regarding `COC(=O)C1=C(C)NC(C)=C(C(=O)O[C@@H]2CCCN(Cc3ccccc3)C2)[C@@H]1c1cccc([N+](=O)[O-])c1`, the Potency in [1] is 20.6 µM (active). Further, the Potency result in experiment [2], in [3], in [4] and in experiment [10] was “inactive” each time.

In the case of `O=C(CCN1CCC(c2ccccc2)C1)c1ccc2c(c1)OCCO2` (stereo not drawn), the Potency entry in experiment [1], in experiment [2], in experiment [3], in experiment [5], in experiment [7] and in experiment [9] was “inactive” each time. Besides, the Potency in experiment [8] is 23.7 µM (active).

As for `CC(C)n1nc(-c2cc3cc(O)ccc3[nH]2)c2c(N)ncnc21`, the Potency in [1] is 0.366 µM (active); in experiment [3] it was 2.1 µM (active); in [4] it was 4.22 µM (active); in experiment [5] it was 0.596 µM (active); in [10] it was 10.6 µM (active); in [6], 0.299 µM (active). For the same molecule, the Potency in [7] is 1.1 µM (active); in experiment [8], 0.944 µM (active); in experiment [9] it was 13.3 µM (active).

Consider `C=C(CC)C(=O)c1ccc(OCC(=O)O)c(Cl)c1Cl`, for which the Potency entry in experiment [1], in [2] and in [5] was “inactive” in each case. Further, the figures for the Potency in [6] and in [8] were 18.8 µM (active) and 21.1 µM (active), respectively.

Consider `CCOC(=O)COc1ccc2c(C)c(CCN(CC)CC)c(=O)oc2c1Cl`, for which the Potency entry in [1], in experiment [2], in [3], in [4], in experiment [10] and in [6] was “inactive” in each case. For the same molecule, the Potency entry in experiment [8] and in experiment [9] was “inactive” each time.

Take `O=C(OCCOCCO)c1ccccc1Nc1cccc(C(F)(F)F)c1`: the Potency result in [1], in experiment [2], in experiment [3], in experiment [4], in experiment [10] and in experiment [6] was “inactive” in each case. The Potency result in [9] is “inactive”.

As for `CC(C)NC[C@@H](O)COc1cccc2ccccc12`, the Potency result in [1], in experiment [2], in experiment [3], in experiment [4], in experiment [5] and in [7] was “inactive” in each case. In addition, the Potency result in experiment [8] and in experiment [9] was “inactive” throughout.

`CCCSS/C(CCO)=C(\C)N(C=O)Cc1cnc(C)nc1N`: the Potency entry in experiment [1], in [2] and in [9] was “inactive” throughout. The Potency in [6] is 15 µM (active); in experiment [8] it was 16.8 µM (active).

On to `CCCCOc1cc(C(=O)NCCN(CC)CC)c2ccccc2n1`, for which the Potency result in [1], in [2], in experiment [3], in experiment [4], in experiment [8] and in [9] was “inactive” throughout.

`CC(C)(C)CC(C)(C)c1ccc(OCCOCC[N+](C)(C)Cc2ccccc2)cc1`: the Potency result in experiment [1] was “inactive”. For the same molecule, the Potency in experiment [2] was 12.6 µM (active); in experiment [5], 21.1 µM (active); in experiment [10] it was 10.6 µM (active); in experiment [6], 5.96 µM (active); in experiment [7], 13.8 µM (active).

Turning to `Cc1ccccc1C(=O)Nc1ccc(C(=O)N2CCCC(N(C)C)c3ccccc32)cc1` (stereo not drawn), the Potency is 5.8 µM (active) in [1]; 9.44 µM (active) in [5]; 8.41 µM (active) in experiment [10]; 6.68 µM (active) in [6]; 2.99 µM (active) in experiment [8]. In addition, the Potency result in experiment [2], in experiment [3] and in experiment [9] was “inactive” in each case.

Turning to `CN(C/C=C/c1ccccc1)Cc1cccc2ccccc12`, the Potency result in experiment [1], in [2], in [3] and in experiment [9] was “inactive” throughout.

In the case of `CCCCCC=CCC=CCCCCCCCC(=O)OCC`, the Potency result in [1], in experiment [2], in [3], in experiment [4], in experiment [5] and in experiment [9] was “inactive” in each case.

For the molecule `COc1cc(C=C2CCC/C(=C\c3ccc(O)c(OC)c3)C2=O)ccc1O`, the Potency is 25.9 µM (active) in experiment [1]; 0.938 µM (active) in [3]; 21.1 µM (active) in experiment [4]; 23.7 µM (active) in experiment [5]; 0.266 µM (active) in [10]; 0.335 µM (active) in [6]. For the same molecule, the Potency in experiment [7] is 27.6 µM (active).

As for `CCOC(=O)[C@H](CCc1ccccc1)N[C@@H](C)C(=O)N1Cc2ccccc2C[C@H]1C(=O)O`, the Potency result in experiment [1], in experiment [2], in experiment [3], in [5], in experiment [10] and in [7] was “inactive” each time. In addition, the Potency result in [8] and in [9] was “inactive” each time.

As to `Cc1c(N(C)CS(=O)(=O)O)c(=O)n(-c2ccccc2)n1C`, the Potency result in experiment [1], in [2], in experiment [3], in experiment [4], in [5] and in [6] was “inactive” in each case. For the same molecule, the Potency entry in experiment [7], in experiment [8] and in experiment [9] was “inactive” each time.

As for `CCCCCCc1ccc(O)cc1O`, the Potency result in [1], in [2], in [3], in experiment [4], in experiment [6] and in experiment [7] was “inactive” in each case. In addition, the Potency result in experiment [9] is “inactive”.

In the case of `Cc1c(C)n(Cc2ccccc2)c2ccc(C(=O)OCCN(C)C)cc12`, the Potency in experiment [1] was 23.1 µM (active). Also, the Potency result in [2], in experiment [3], in experiment [4], in experiment [10] and in [9] was “inactive” in each case.

Take `CCN(CC)CCOC(=O)C(c1ccccc1)C1CCCCC1` (stereo not drawn): the Potency entry in experiment [1], in experiment [2], in experiment [3], in [4], in [10] and in experiment [9] was “inactive” each time.
